Bioassay records: PubChem BioAssay, National Center for Advancing Translational Sciences (NCATS)
HCMV inh = inhibitors of human cytomegalovirus. HFF cells, HCMV-luciferase reporter, 72 h; stronger effect = lower value. activity change, negative = inhibition, % at 57.5 µM. 410,000 tested, 4.5% active; in the data active means activity change below about -60%; inconclusive means no clear call, values can overlap the other calls; inactive means above about -39%
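Two compound doses tested in HFFs infected with HCMV-luciferase, MOI 1 PFU/cell, 72 h at 37C. Lysate luminescence read with OneGlo; data normalized against buffer-only and 10uM Salinomycin inhibitor controls.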
Pf growth 96h = P. falciparum growth inhibition at 96 hour, primary screen for plastid delayed-death inhibitors. P. falciparum luciferase reporter growth, 96 h. Potency, µM (series often up to 28.7 µM), usual class: inhibitors. 320,000 tested, 6.9% active. AID 504834
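Infected RBCs, 2% Hct / 0.05% parasitemia final; luciferase-reporter P. falciparum; cpd 96 h, 37 C, 5% CO2; luciferase detection reagent; luminescence.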
HCV inhibitor = inhibitors of hepatitis C virus infection | Huh7.5.1 HCVcc-Cre infection, luciferase reporter, 44 h | 340,000 tested, 3.4% active | Potency, µM (titrated, usually from 41.8 µM), usual class: inhibitors
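Cells seeded at 1,000/well and cultured 4 h, then compounds added followed by HCVcc-Cre virus (~0.5 moi). After 44 h further culture, luciferase substrate was added, plates held 15 min at room temperature, and luminescence read for 15 sec.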
Pf growth 48h = P. falciparum growth inhibition at 48 hours (one generation); P. falciparum luciferase growth in erythrocytes, 48 h; Potency, µM (titrated, usually from 28.7 µM), hits mostly inhibitors; 310,000 tested, 5.9% active; AID 504832
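Read-out is firefly luciferase luminescence from an integrated reporter in P. falciparum, so falling signal marks reduced parasite growth. Infected erythrocytes were at 2% hematocrit and 0.1% parasitemia (final) in Albumax-supplemented RPMI 1640.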
A number is an active result; – = inactive; ? = inconclusive; · = no result shown; [ ] = remark or other dose. Most compounds without a hit are left out; they make up all but 13% or so of the library. Unless noted, the call rests on the fitted dose curve; in most records, active means well fitted inhibition curve with a large enough effect; inconclusive means small, poorly fitted or top-dose-only effect, or another doubt; inactive means no such curve, though single readings can be large or run the other way.

SMILES	HCMV inh	Pf growth 96h	HCV inhibitor	Pf growth 48h
Cc1ccc(N2CCN(C(=O)Cn3ncc4c([nH]c5ccc(C)cc54)c3=O)CC2)c(C)c1	–	·	·	·
COC(=O)c1nc(NC(=O)C(C)C)n[nH]1	–	5.9µM	–	?
Cc1c(C(=O)NCc2ccc3c(c2)OCO3)oc2ccc(S(=O)(=O)N3CCC(C)CC3)cc12	·	–	?	9.28µM
C#CCN(C[C@H]1[C@H](OC(=O)Nc2c(C)noc2C)[C@H](OC(=O)Nc2c(C)noc2C)CN(C(=O)OC(C)C)N1C(=O)OC(C)C)S(=O)(=O)c1ccc(C)cc1	–	·	·	·
Cn1nnnc1SCc1nc2scc(-c3ccccc3)c2c(=O)[nH]1	–	–	–	–
COc1ccc(CCNC(=O)Cc2c(C)c3cc4c(C(C)(C)C)coc4c(C)c3oc2=O)cc1OC	–	·	·	·
CCOc1ccc(Sc2cc(C(=O)NC(C)CC)c3ccccc3n2)cc1 (stereo unspecified)	–	·	·	·
CCOC(=O)c1c(C)n(Cc2ccccc2)c2ccc(O)cc12	–	–	–	–
CCN(CC)CCN(C)C(=O)c1[nH]c(C(F)(F)F)nc1-c1ccccc1	-99	·	·	·
CN1C(=O)CC(c2cn(Cc3ccccc3)c3ccccc23)C1=O (stereo unspecified)	–	2.6µM	–	?
Cc1nc(-c2ccc(F)cc2)c(CC(=O)N(C)CC(=O)Nc2ccccc2Cl)s1	–	13µM	–	–
CCN(CC(=O)O)S(=O)(=O)c1cc(Cl)ccc1Cl	–	13µM	–	–
COc1cccc(C2NC(=O)c3n[nH]c(-c4cccs4)c32)c1 (stereo unspecified)	–	·	·	·
O=C(N/N=C/c1ccncc1)c1ccccc1OCc1ccc(Br)cc1	?	1.85µM	?	–
CCOc1ccc(OCC)c(NC(=O)c2nnn(CC(=O)Nc3ccc(C)cc3C)c2N)c1	–	·	·	·
O=C(c1ccccc1)N1CCCC(c2ccc(Cl)cc2)=N1	–	9.3µM	?	15µM
O=C(O)c1[nH]c2ccc([N+](=O)[O-])cc2c1-c1ccccc1	–	–	–	–
CN1CCN(C(=O)CCN2C(=O)/C(=C/c3cccc(Br)c3)SC2=S)CC1	–	–	?	–
S=C(Nc1ccc(Cl)cc1)NC1CC2CCCC(C1)N2C1CCCC1 (stereo unspecified)	–	12µM	?	10µM
CCOC(=O)[C@]12Cc3cc(C)ccc3[C@H]1N(Cc1ccccc1)C(=O)c1cc(F)c(F)cc12	-109	·	·	·
CN(C)CCNC(=O)c1ccc2c(=O)n(Cc3ccc(Cl)cc3)c(=S)[nH]c2c1	–	–	?	?
CCC(=NC1CC1)c1c(O)n(C2CCCCC2)c(=O)[nH]c1=O	–	?	–	?
CCc1ccc(NS(=O)(=O)c2ccc3oc(=O)ccc3c2)cc1	-65.9	–	–	–
Cc1ccc(C)c(Cn2c(=O)n(CCCC(=O)NCc3ccc4c(c3)OCO4)c(=O)c3sccc32)c1	–	·	·	·
COc1ccc(/C=N/Nc2ccc(C(=O)O)cc2)c(OC)c1OC	–	?	–	–
SMILES	HCMV inh	Pf growth 96h	HCV inhibitor	Pf growth 48h
CCn1cc(C(=O)NCCc2ccc(OC)c(OC)c2)c(=O)c2cc(S(=O)(=O)N3CCOCC3)ccc21	–	?	–	10µM
O=C(c1cc(-c2cccnc2)nc2ccccc12)N1CCN(S(=O)(=O)c2cccs2)CC1	–	13µM	–	12µM
COc1ccc(-c2ccc(C(=O)N3CCOCC3)c3occc23)c(C)c1	–	·	·	·
O=C1CC(c2ccccc2)Sc2ccccc2N1Cc1ccc(F)cc1 (stereo unspecified)	–	·	·	·
COc1ccc(C(=O)NCC(c2ccc(N(C)C)cc2)N2CCCC2)c(OC)c1 (stereo unspecified)	–	·	·	·
Cc1cc(C)nc(N2CCCC(C(=O)Nc3nc4ccc(S(C)(=O)=O)cc4s3)C2)n1 (stereo unspecified)	–	·	?	7.4µM
O=C(c1ccc(S(=O)(=O)c2ccccc2)cc1)N1CCc2ccccc2C1	–	–	–	–
Nc1nccc(SCc2ccc(Cl)cc2Cl)n1	–	·	–	·
CCOC(=O)C1=NN(c2cccc(C)c2)C2(S1)SC(C(C)=O)=C(C)N2c1ccccc1 (stereo unspecified)	–	?	–	·
COc1ccc2nc(NC(=O)c3cc(=O)c4cc(C)cc(C)c4o3)sc2c1	–	·	·	·
CCn1ccc2cc(S(=O)(=O)N3CCCN(C(=O)Nc4cc(Cl)ccc4C)CC3)ccc21	–	·	·	·
Cc1ccc(Nc2nc(C(N)=O)c(NC(=O)c3ccccc3Br)s2)cc1	–	·	·	·
COc1cccc(NC(=O)CCCCCN2C(=O)[C@@H]3Cc4ccccc4CN3C2=O)c1	–	12µM	?	?
Cc1cccc(N2CCN(C(=O)COc3ccc4c(C)cc(=O)oc4c3C)CC2)c1C	–	?	10µM	11.7µM
CCOCCOC(=O)C1=C(C)NC(=O)NC1c1cc2c(cc1Br)OCO2 (stereo unspecified)	–	?	–	–
CNc1ccccc1C(C)(C)c1cc(-c2cc(C)cc(C)c2)no1	–	9.3µM	?	?
O=C(NC1=C(Nc2ccc(F)cc2)C(=O)c2ccccc2C1=O)c1ccc(Cl)cc1	–	0.37µM	–	0.52µM
Cc1ccc2cc(NC(=O)Cc3ccccc3)ccc2n1	–	–	–	–
CCOC(=O)[C@]12Cc3ccccc3[C@H]1N(Cc1ccccc1)C(=O)c1ccccc12	–	·	–	·
COc1ccc(OC)c(NC(=O)CN2C(=O)c3ccccc3S2(=O)=O)c1	–	–	–	–
Cc1ccc(NC(=O)c2nc(S(=O)(=O)Cc3ccccc3C)ncc2Cl)cc1C	-98.1	?	?	–
Cc1cc(OC(C)C(=O)N(Cc2ccc(N(C)C)cc2)Cc2ccco2)ccc1Cl (stereo unspecified)	–	·	·	·
COc1ccc(C(=O)NNC(=O)Cc2ccc([N+](=O)[O-])cc2)cc1	–	–	–	–
COC(=O)c1[nH]c2ccc(Br)cc2c1NC(=O)CN1CCN(C2CCCCC2)CC1	–	2.62µM	11.2µM	?
CN(C)CCNc1ncnc2c1sc1nc(N3CCCC3)c3c(c12)CC(C)(C)OC3	?	–	13µM	–
SMILES	HCMV inh	Pf growth 96h	HCV inhibitor	Pf growth 48h
CC(=O)n1cc([C@H]2C=C(C(=O)N3CCN(Cc4ccc5c(c4)OCO5)CC3)O[C@@H](OCCCCO)C2)c2ccccc21	–	?	?	0.93µM
COc1ccccc1Cn1c(C)c(C(=O)NCc2cccc(C)c2)sc1=O	-61	·	·	·
CC(C)(C)C(=O)Cn1ncc(Cl)c(Cl)c1=O	-100	?	?	?
COc1ccc(NC2=C(NC(C)=O)C(=O)c3ccccc3C2=O)cc1	-67	–	?	?
CCSCc1nnc(SCC(=O)Nc2ccc(F)cc2)n1CC	–	12µM	–	–
COCCN1CC(=O)N2C(c3cccc(OC)c3)c3[nH]c4ccccc4c3C[C@H]2C1=O (stereo partly specified)	–	?	–	12µM
CCCCCOC(=O)c1ccc(NC(=O)c2ccco2)cc1	–	–	–	1.3µM
CCCCOc1ccc(CCN)cc1Cl	-60.2	–	?	–
